Results taken from PubChem BioAssay (EPA / NIEHS).
Active and inactive are the calls of the source. How the source made its calls: active means hit-call score of the fitted dose curve at least 0.9, where 1 is the maximum; inactive means score below 0.9.

read-out: BCL2L11 (gene 10018); experiment: LTEA_HepaRG_BCL2L11: Life Technologies and Expression Analysis (LTEA) Assay for Bcl-2 (BCL2L11) gene using HepaRG (AID 2283473); conditions: mRNA level, 48 h; actives raise or lower the signal
Protocol: LTEA_HepaRG is a cell based, multiplexed-readout assay that uses HepaRG, a human liver cell line, with measurements taken at 48 hours after chemical dosing on a 96-well plate.LTEA_HepaRG_BCL2L11 is one of 102 assay component(s) measured in the LTEA HepaRG cell culture assay. It is a marker of Cell proliferation, survival, death.Data from the assay component LTEA_HepaRG_BCL2L11 was analyzed into 1 endpoint. This assay endpoint, LTEA_HepaRG_BCL2L11, was analyzed with bidirectional fitting relative to DMSO as the negative control and baseline of activity. Using a type of inducible reporter, measures of mRNA induction for gain or loss-of-signal activity can be used to understand regulation of transcription factor activity. To generalize the intended target to other relatable targets, this assay endpoint is annotated to the cell cycle intended target family, where the subfamily is Cell proliferation, survival, death.
A total of 1060 chemcials from the ToxCast library were tested in eight-point concentration-response experiments. Cell culture and cytotoxicity assays were conducted at Thermo Fisher Scientific's Custom Services facility (Madison, WI). A single lot of human HepaRG cells (Thermo Fisher Scientific, Frederick, MD) was used for the cell culture experiments. 96-well format collagen type I coated plates of human HepaRG cells were prepared using established methods. Briefly, cryopreserved HepaRG cells were thawed, plated at a density of approximately 100,000 cells/well in HepaRG Thaw, Plate, and General Purpose media (HPRG770, Thermo Fisher Scientific), and incubated for 48 hours. 0.5% DMSO was selected as vehicle control to balance the requisite need of DMSO in HepaRG cultures to maintain differentiation (for example, baseline metabolism, proportions of hepatocytes vs. cholangiocytes), while enabling further hepatic receptor pathway activation (for example, PXR and CAR) in response to chemical exposure. 48 hours after plating, the culture medium was replaced with HepaRG Serum-Free Incudtion Media. Cells were exposed to each test chemical in duplicate and maintained in CO2 incubators for another 48 hours. Chemical plates were thawed to room temperature and 200x concentrations of treatment groups were prepared. 8-point conentration-reponse curves were made with the highest exposure at 100 uM, followed by half-log dilutions, all in 0.5% DMSO. Each test plate contained variouse controls, induction positive controls (1mM phenobarbital), cytotoxicity positive controls ([…] aflatoxin B1), vehicle controls (0.5% DMSO), and total lysis controls (0.5% DMSO). Cell morphology images were taken using an Essen IncuCyte FLR automated microscope, with six 96-well plates imaged in about 24 minutes. Images were captured and exported and JPEG files. Spent culture media was transfered to black-well plates for the LDH assay, and remaining media was sorted at -80 C for later use. Cells were treated with RLT buffer and frozen until shipped for gene expression analysis. Total RNA was isolated from the cell suspension in 75 uL of Buffer RLT (Qiagen, Germantown, MD 20874) by Quintiles/Expression Analysis (Durham, NC) using a custom isolation procedure. Total RNA from each plate well was transferred to a preamplification plate. Fluidigm's 96.96 Dynamic ArrayTM (Fluidigm, Amsterdam, the Netherlands) technology was used for gene expression analyses by quantitative reverse transcription polymerase chain reaction (qRT-PCR, performed by Quintiles/Expression Analysis, Durham, NC)89. Standard TaqManTM Assays (Applied Biosystems/ThermoFisher Scientific, Foster City, CA) were used to assess the expression of 93 genes selected based on their selectivity and sensitivity to important hepatic receptors known to be modulated by environmental chemicals; importance in human hepatocyte functionality; and hepatotoxicity. […]

SMILES | outcome | AC50
Cc1ccc(O)cc1C | inactive | 
CCC(C)(C)c1ccc(O)cc1 | inactive | 
CCCCCCCc1ccc(O)cc1 | inactive | 
CC(C)(C)c1ccc(O)cc1 | inactive | 
O=P1(N(CCCl)CCCl)NCCCO1 (stereo not given) | inactive | 
Nc1ccc(Cl)cc1 | inactive | 
c1ccc2c(c1)Nc1ccccc1S2 | inactive | 
O=P(Oc1ccccc1)(Oc1ccccc1)Oc1ccccc1 | inactive | 
O=[N+]([O-])c1ccc(Cl)c(Cl)c1 | inactive | 
CCCCN(CCCC)SN(C)C(=O)Oc1cccc2c1OC(C)(C)C2 | inactive | 
COCCOCCO | inactive | 
CCCCN(CCCC)N=O | inactive | 
CCCCc1ccccc1 | inactive | 
c1nc[nH]n1 | inactive | 
Cc1ccc(N)cc1N | inactive | 
CCOC(=O)c1ccccc1C(=O)OCC | inactive | 
CC(Cl)(Cl)C(=O)O | inactive | 
CSC(C)(C)C=NO | inactive | 
[N-]=[N+]=[N-] |  | 80.6 µM (active)
CCCN(CCC)c1c([N+](=O)[O-])cc(C(C)C)cc1[N+](=O)[O-] |  | 0.106 µM (active)

SMILES | outcome | AC50
O=C(O)C(Cl)Cl | inactive | 
CN(C)C(=O)Cl | inactive | 
O=C(O)C1C(C(=O)O)C2(Cl)C(Cl)=C(Cl)C1(Cl)C2(Cl)Cl (stereo not given) | inactive | 
Cc1ccc([N+](=O)[O-])cc1C | inactive | 
CCOS(=O)(=O)OCC | inactive | 
c1ccc(OP(Oc2ccccc2)Oc2ccccc2)cc1 | inactive | 
CCOP(=S)(OCC)SCSCC | inactive | 
CCC1(c2ccccc2)C(=O)N=C(O)NC1=O (stereo not given) | inactive | 
Nc1cc2c3c(c1)C(c1ccccc1)=N[C@@H](NC(=O)c1cccnc1)C(=O)N3CC2 | inactive | 
OCC1CO1 (stereo not given) | inactive | 
ClC(Cl)(Cl)c1ccccc1 | inactive | 
ClC1=C(Cl)C2(Cl)C3C(Cl)C(Cl)CC3C1(Cl)C2(Cl)Cl (stereo not given) | inactive | 
c1cc2c3c(cccc3c1)CC2 | inactive | 
O=[N+]([O-])c1ccccc1 | inactive | 
Nc1ccc2ccccc2c1 | inactive | 
CCN(CC)c1ccccc1 | inactive | 
CCOP(=S)(Oc1ccc([N+](=O)[O-])cc1)c1ccccc1 (stereo not given) | inactive | 
Cc1cccc(N)c1 | inactive | 
CC(Cc1ccc(OCC(=O)O)cc1)NCC(O)c1csc(C(F)(F)F)n1 (stereo not given) | inactive | 
CCOc1ccc(C(C)(C)COCc2cccc(Oc3ccccc3)c2)cc1 | inactive | 
